These results are taken from article PMC4336329 (PLoS ONE, 2015).

The campaign covered roughly 310,000 compounds. About 14,000 (4.5%) showed an effect of 50% or more. The effect is printed as a negative number. This is one part of a sample in which strong results are shown more often than they occur.
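Further: peak tail current of the secondary pulse compared with the same well before compound.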

Chain of human ether-à-go-go-related gene (hERG) potassium channel (Q12809 whole entry, looked up): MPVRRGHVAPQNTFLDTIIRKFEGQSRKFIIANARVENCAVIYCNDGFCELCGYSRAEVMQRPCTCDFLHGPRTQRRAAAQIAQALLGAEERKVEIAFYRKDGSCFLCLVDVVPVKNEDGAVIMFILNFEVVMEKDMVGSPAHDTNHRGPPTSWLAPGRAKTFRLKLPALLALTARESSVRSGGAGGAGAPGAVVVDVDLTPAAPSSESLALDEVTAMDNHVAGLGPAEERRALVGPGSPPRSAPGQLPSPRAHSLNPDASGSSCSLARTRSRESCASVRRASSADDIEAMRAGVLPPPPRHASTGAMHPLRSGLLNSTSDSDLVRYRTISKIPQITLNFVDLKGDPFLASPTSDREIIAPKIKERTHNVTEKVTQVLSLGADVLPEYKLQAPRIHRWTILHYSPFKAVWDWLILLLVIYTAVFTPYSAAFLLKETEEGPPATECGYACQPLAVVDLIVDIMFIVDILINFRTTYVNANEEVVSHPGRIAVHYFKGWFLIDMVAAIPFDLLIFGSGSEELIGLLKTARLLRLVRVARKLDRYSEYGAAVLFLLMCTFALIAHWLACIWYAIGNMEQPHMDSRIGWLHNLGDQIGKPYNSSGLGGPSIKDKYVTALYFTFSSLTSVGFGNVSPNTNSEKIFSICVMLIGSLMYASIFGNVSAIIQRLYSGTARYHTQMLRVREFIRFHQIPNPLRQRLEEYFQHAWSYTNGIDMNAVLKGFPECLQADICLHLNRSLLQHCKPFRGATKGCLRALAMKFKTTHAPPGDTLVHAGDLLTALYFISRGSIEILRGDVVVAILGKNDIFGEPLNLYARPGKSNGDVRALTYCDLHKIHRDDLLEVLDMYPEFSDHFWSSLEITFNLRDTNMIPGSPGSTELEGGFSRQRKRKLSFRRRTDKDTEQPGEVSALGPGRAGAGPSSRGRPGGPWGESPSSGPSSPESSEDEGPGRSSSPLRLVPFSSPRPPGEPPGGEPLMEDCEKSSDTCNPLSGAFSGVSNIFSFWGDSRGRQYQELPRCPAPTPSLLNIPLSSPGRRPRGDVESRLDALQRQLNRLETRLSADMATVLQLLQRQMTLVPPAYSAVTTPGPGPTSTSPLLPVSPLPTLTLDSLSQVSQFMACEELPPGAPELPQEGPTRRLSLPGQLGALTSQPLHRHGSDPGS

The test has as its target human ether-à-go-go-related gene (hERG) potassium channel (human, UniProt Q12809). Description: primary screen, population patch clamp on CHO cells stably expressing hERG; higher = less effect of the substance.
In the case of `CN(C)CC/C=C1/c2ccccc2Sc2ccc(Cl)cc21`, the “hERG current change (%, negative = inhibition) at 10uM” value is given as -8.11%.
In the case of `Cc1cccc(-n2ncc3c2CCCC3NC(=O)Cc2c(C)noc2C)c1C` (centres unmarked) it was 15.9%.
The figure for `Cc1cc(C(=O)CSc2nc(N)cc(=O)[nH]2)c(C)n1-c1ccc(OC(F)F)cc1` is -1.41%; for `CCCCn1c(NC(=O)c2ccco2)c(C(=O)OCC)c2nc3ccccc3nc21` it is -42.1%.
In the case of `COc1cc(C2/C(=C(\O)c3ccc4c(c3)CC(C)O4)C(=O)C(=O)N2c2nnc(C)s2)cc(OC)c1OC` (centres unmarked) it was 9.14%; in that of `COCn1c(-c2ccccc2)nc2ccccc21`, -5.43%.
For the compound `Cc1cccc(NC(=O)CCN2CCCC(C)C2)c1.Cl` (centres unmarked), the “hERG current change (%, negative = inhibition) at 10uM” value worked out at 1.45%.
In the case of `COc1ccc(OC)c(S(=O)(=O)N2CCN(CC(O)COc3ccccc3)CC2)c1` (centres unmarked) it was -34.7%; in that of `CCOc1c(N2CCCCC2)c(=O)c1=O`, 0.507%; in that of `COc1ccc(NS(=O)(=O)c2cccc(C(=O)N3CCN(Cc4ccc5c(c4)OCO5)CC3)c2)cc1`, -76.8%.
For `CCOC(=O)c1ccc(S(=O)(=O)NNC(=O)COc2ccccc2C)cc1`, the “hERG current change (%, negative = inhibition) at 10uM” value worked out at 27.5%.
The figure for `O=C(N/C(=C/c1ccccc1F)C(=O)N1CCCCC1)c1ccccc1` is 10.1%.
The figure for `CCCC1(c2ccccc2)NC(=O)N(CC(=O)Nc2cc(C)on2)C1=O` (centres unmarked) is 23.6%; for `O=C(NCCNc1ccc([N+](=O)[O-])cc1)c1ccccc1Br` it is -43.3%; for `Nc1cccc(C(=O)Nc2cccc3ncccc23)c1` it is 23.8%.
In the case of `NC(=O)CSc1nccn1Cc1ccccc1`, the “hERG current change (%, negative = inhibition) at 10uM” value is recorded as 7.57%.
For `O=C(NC1CCN(C(=S)Nc2ccccc2Cl)CC1)C1CCCCC1`, the “hERG current change (%, negative = inhibition) at 10uM” value is given as 14%.
`O=C(NCC1CCCN1S(=O)(=O)c1cccs1)c1cccc([N+](=O)[O-])c1` (centres unmarked): the “hERG current change (%, negative = inhibition) at 10uM” value is -24.5%.
For the compound `COc1ccc(N/N=C(\C#N)C(=N)N2CCOCC2)cc1`, the “hERG current change (%, negative = inhibition) at 10uM” value was found to be 11.4%.
The figure for `COC(=O)c1ccccc1NC(=O)NC1CCCCC1` is 5.86%; for `Cc1ccc(N2C(=O)CC(NCc3ccc4c(c3)OCO4)C2=O)cc1Cl` (centres unmarked) it is -54.8%.
Turning to `CCC(C)(C)n1nnnc1C(c1ccccc1F)N1CCN(C(=O)c2ccco2)CC1` (centres unmarked), the “hERG current change (%, negative = inhibition) at 10uM” value is reported as -13.9%.
With `COc1ccc(-c2nc(CN3CCCCC3c3nccn3C)c(C)o2)c(C)c1C` (centres unmarked), the “hERG current change (%, negative = inhibition) at 10uM” value is given as -64.9%.
With `O=C(CN1CCN(S(=O)(=O)c2ccc(Cl)cc2)CC1)NC(=O)NC1CCCCC1`, the “hERG current change (%, negative = inhibition) at 10uM” value is on record as -27.7%.
Consider `Cn1c(CN2CCCC2)nc2cc(NS(=O)(=O)c3ccccc3)ccc21`, for which the “hERG current change (%, negative = inhibition) at 10uM” value is 1.49%.
The figure for `COC(=O)c1ccc(Nc2cc(C)nc3ccc(C)cc23)cc1.Cl` is -55.6%; for `Cc1ccc(OCC(=O)N2CCN(C(=O)c3cccs3)CC2)cc1` it is -34.8%; for `Cc1nn(Cc2ccc(Cl)cc2)c(C)c1NC(=O)CCCn1nc(C)c([N+](=O)[O-])c1C` it is -64.5%.
The figure for `O=C(CSc1nnc(COc2ccc(Br)cc2)o1)N1CCOCC1` is -17%; for `CC1CC(C)CN(CCCNC(=O)C2CCN(c3nnc(-n4cccc4)s3)CC2)C1` (centres unmarked) it is -28.3%.
On to `COc1ccc(C2/C=C\CN(C(=O)C3CCCCC3)CC(=O)N2Cc2ccc(F)cc2)cc1` (centres unmarked), for which the “hERG current change (%, negative = inhibition) at 10uM” value is -10.1%.
As for `Cc1nn(C)c(C)c1S(=O)(=O)N(CC(=O)NCc1ccco1)c1ccc(C(C)C)cc1`, the “hERG current change (%, negative = inhibition) at 10uM” value worked out at 16.6%.
The figure for `O=C(CNC(=O)c1ccc(S(=O)(=O)N2CCCC2)cc1)N/N=C/c1ccc(Cl)cc1Cl` is -3.34%.
In the case of `CC(C)C(=O)N1CCC(n2nccc2NC(=O)CCc2ccccc2)CC1` it was 18.7%.
In the case of `O=C(CSc1ccccc1)N(c1ccc(Br)cc1)c1nccs1` it was 10.8%.
With `CSCC(C)N1CCC(N2CCC(C(=O)NCc3ccccn3)CC2)CC1` (centres unmarked), the “hERG current change (%, negative = inhibition) at 10uM” value is given as -9.59%.
The figure for `NCCCN1CCN(c2ccccc2)CC1` is -8.45%.
The figure for `CN(C)c1ccc(/C=C(\NC(=O)c2ccccc2)C(=O)NCc2ccncc2)cc1` is -12.8%.
As to `Cc1ccc(NC(=O)c2ccc3c(=O)n4c(nc3c2)CCCCC4)nc1`, the “hERG current change (%, negative = inhibition) at 10uM” value is listed as -60.4%.
With `Cc1cccnc1CN1CCN(Cc2nc(Cc3cccc(F)c3)no2)CC1`, the “hERG current change (%, negative = inhibition) at 10uM” value is reported as -29.5%.
The figure for `COCCn1c(SCC(=O)N(C)c2c(N)n(Cc3ccccc3)c(=O)[nH]c2=O)nnc1-c1cccc(C)c1` is 24.7%; for `Cc1cc(N2CCN(S(=O)(=O)c3ccc4ccccc4c3)CC2)n2ncnc2n1` it is -77.7%; for `COc1ccc(Cl)cc1NC(=O)CSc1nnc(CN2CCOCC2)n1-c1ccc(Cl)cc1` it is -46.6%.
Turning to `O=C(CN1CCN(Cc2cccc(F)c2)CC1)NCc1ccccc1`, the “hERG current change (%, negative = inhibition) at 10uM” value was -10.4%.
The figure for `NNC(=O)c1ccc(Cl)cc1` is 2.74%.
For the compound `Fc1ccc(CN2CCN(c3ncccn3)CC2)cc1`, the “hERG current change (%, negative = inhibition) at 10uM” value came to -3.32%.
For the compound `O=C1c2ccccc2C(=O)N1CSc1nnc2c3ccccc3n(CCc3ccccc3)c2n1`, the “hERG current change (%, negative = inhibition) at 10uM” value was found to be 14.4%.
